Most compounds without a hit are left out; they make up all but 21% or so of the library.
Shiga toxin inh = A qHTS for Small Molecule Inhibitors of Shiga Toxin; 9.2% of 290,000 active; inhibition, % at 38.7 µM; Vero cells, Shiga toxin protein synthesis inhibition reporter; in the data active = inhibition mostly above about 28%, no sharp cut-off; inactive = mostly below about 43%
Pf growth 96h = Primary qHTS for delayed death inhibitors of the malarial parasite plastid, 96 hour incubation; Potency, µM (series often up to 28.7 µM), most hits filed as inhibitors; P. falciparum luciferase reporter growth, 96 h; 6.9% of 320,000 active
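Two parasite generations (96 h, 37 C, 5% CO2) of compound exposure in infected erythrocytes (0.05% parasitemia, 2% hematocrit). Luciferase-reporter P. falciparum; decreased luminescence indicates inhibited growth, aimed at apicoplast-acting delayed death.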
Giardia FBPA inh = qHTS Assay for Inhibitors of Fructose-1,6-bisphosphate Aldolase from Giardia Lamblia; Potency, µM (doses to about 59.6 µM), hits mostly inhibitors; A8B2U2; 0.71% of 290,000 active; purified Giardia FBPA; note: nearly all actives have a fitted effect of over 55% in size
Target sequence (A8B2U2 whole entry, looked up): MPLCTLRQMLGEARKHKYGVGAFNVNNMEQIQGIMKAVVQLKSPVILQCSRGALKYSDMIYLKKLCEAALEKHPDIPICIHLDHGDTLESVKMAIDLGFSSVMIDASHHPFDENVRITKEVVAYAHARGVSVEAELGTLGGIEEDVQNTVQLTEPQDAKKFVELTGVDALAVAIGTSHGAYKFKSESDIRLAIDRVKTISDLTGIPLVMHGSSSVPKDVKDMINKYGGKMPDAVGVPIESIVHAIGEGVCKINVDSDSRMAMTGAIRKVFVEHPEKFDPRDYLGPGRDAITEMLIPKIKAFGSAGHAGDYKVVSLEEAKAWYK
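40 nM FBPA preincubated 10 min at RT with compound (up to 57.5 uM final), then substrate plus GAPDH/TPI/NAD/arsenate coupling and diaphorase/resazurin added. Fluorescence read after 20 min at RT, 525/598 nm.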
NS1 inh = qHTS Assay for Inhibitors of Influenza NS1 Protein Function | Potency, µM (top dose mostly 46.1 µM) | 0.4% of 270,000 active | AID 2326, 2010; calls by dose curve; note: actives are rising curves; nearly all actives have a fitted effect of over 50% in size
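Compounds were scored for reversing the slow growth caused by influenza A NS1 in S. cerevisiae, measured by optical density at 600 nm. Assay medium contained 2% galactose at pH 6.0; NS1-free yeast of the same strain were the positive control.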
CHX counter = Cycloheximide Counterscreen for Small Molecule Inhibitors of Shiga Toxin; AID 2314, 2010; max response, %; 12% of 300,000 active; cell reporter, cycloheximide protein synthesis inhibition counterscreen; in the data active = max response mostly above about 13%, no sharp cut-off; inactive = mostly below about 14%; note: read at 38.3 µM for the half of the compounds with a filed dose
Pf growth 48h = Primary qHTS for delayed death inhibitors of the malarial parasite plastid, 48 hour incubation; Potency, µM (titrated, usually from 28.7 µM), actives largely listed as inhibitors; 5.9% of 310,000 active; P. falciparum luciferase growth in erythrocytes, 48 h
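Here the parasites carry a stable luciferase gene and grow inside erythrocytes in Albumax-based RPMI medium with compound for one erythrocytic cycle. Activity is scored as loss of luminescent signal.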
Hits are given with their value; i = inactive; ? = inconclusive; nt = no result given; [ ] = dose if it differs, or a comment. Unless noted, calls come from the whole dose curve; as a rule, active = well fitted curve in the direction sought with a large enough effect; inconclusive = small, poorly fitted or top-dose-only effect, or another doubt; inactive = no such curve, though single readings can be large; an effect the other way counts as inactive or inconclusive.

SMILES	Shiga toxin inh	Pf growth 96h	Giardia FBPA inh	NS1 inh	CHX counter	Pf growth 48h
O=C(CCn1cnnn1)NC1CCCN(Cc2ccccc2F)C1 (stereo unspecified)	i	13µM	nt	i	i	i
CCOC(=O)c1c(C)nn(Cc2ccccc2)c1N	i	5.2µM	i	i	i	i
CCCCn1c(N)c(N(CC(C)C)C(=O)Cc2ccc3c(c2)OCCO3)c(=O)[nH]c1=O	nt	i	nt	nt	nt	?
COc1cc(N)ccc1NC(=O)c1cccs1	i	i	i	i	13.2	?
CN(C)C(=O)N(CCCN1CCOCC1)Cc1cccc2ccccc12	i	i	i	i	i	i
O=S(=O)(c1ccc(SCc2ccccc2F)nc1)N1CCCC1	nt	i	nt	nt	nt	i
Cc1cccc(N2CCN(C(=S)Nc3ccc4nc(N5CCN(C)CC5)cc(C)c4c3)CC2)c1C	i	?	i	nt	i	12µM
CCCCCCCC1=Cc2ccccc2C(CC(=O)c2ccccc2)N1C(=O)OC (stereo unspecified)	nt	nt	i[12.9 µM]	nt	nt	nt
CCCCN1CNC(=S)N(Cc2ccccc2)C1	i	9.28µM	i	i	i	i
Cc1cccc(C(=O)Nc2cc(NC(=O)c3cccs3)ccc2C)c1	i	i	i	i	i	i
CCCCNC(=O)c1cn(C)c2ccc(S(=O)(=O)N3CCCC3)cc2c1=O	i	?	nt	i	i	?
Cc1c(CNC2CCCC2)c(C(=O)O)c(C)n1Cc1ccccc1	i	?	i	i	i	i
O=C(c1ccco1)[C@@H]1[C@@H]2C(=O)N(c3ccccc3)C(=O)[C@@H]2C2c3ccccc3C=CN21 (stereo partly specified)	i	4.65µM	i	?	i	i
O=C(C1CCCCCC1)N1CC[C@@H](N2CCC(O)CC2)[C@H](O)C1	i	?	i	i	i	i
Cc1cccc(CSCc2ccc(C(=O)NC3CCCC3)o2)c1	i	i	i	nt	i	i
O=C(NCCc1c[nH]c2ccccc12)c1ccc(Cl)cc1	127	?	i	i	48	i
CC1Sc2ccc(S(=O)(=O)N3CCC(C(=O)N(C)Cc4ccccc4)CC3)cc2NC1=O (stereo unspecified)	i	5.9µM	nt	i	i	9.3µM
O=C(NCCc1ccc(F)cc1)Nc1ccccc1Cl	55	i	nt	i	26	?
COC(=O)CSC1=C(C#N)C(c2ccccc2)CC(=O)N1 (stereo unspecified)	i	9.3µM	i	i	i	i
Cn1c(SCC(=O)N2c3ccccc3CCc3ccccc32)nnc1-c1ccc(O)cc1	i	i	i	i	i	12µM
COC(=O)[C@H]1[C@H]2CC3c4[nH]c5ccccc5c4CCN3C[C@@H]2CC[C@@H]1O (stereo partly specified)	nt	nt	i	nt	nt	nt
CCCCCCC(=O)Nc1nc(C)c(-c2csc(Nc3cc(OC)ccc3OC)n2)s1	i	7.38µM	i	i	i	7.38µM
Cc1ccccc1OCCSc1nc2ccccc2n1CCC(=O)O	nt	i	i	i	i	i
COc1ccccc1NC(=O)C(=O)/C=C(\O)c1ccccc1	64	i	?	i	48	i
Cn1c(=O)c2c(nc(NCc3ccccc3)n2Cc2ccc(F)cc2)n(C)c1=O	i	14.7µM	i	i	i	?
SMILES	Shiga toxin inh	Pf growth 96h	Giardia FBPA inh	NS1 inh	CHX counter	Pf growth 48h
Cc1oc(-c2ccccc2Cl)nc1CS(=O)CC(=O)NC1CC1 (stereo unspecified)	i	?	nt	i	i	i
CC(C(=O)Nc1ccc(F)c(F)c1F)N(C)Cc1cccs1 (stereo unspecified)	i	i	nt	i	i	i
CN(Cc1ccccc1)C1CCN(Cc2ccccc2[N+](=O)[O-])CC1	nt	i	?	i	i	i
Fc1ccccc1N1CCN(Cc2nc(-c3ccccc3)no2)CC1	i	nt	i	i	i	i
Cc1csc(NC(=O)c2cc3c(C)nn(Cc4ccccc4Cl)c3s2)n1	i	i	i	i	41.7	?
Cc1ccccc1NC(=S)NC(=O)CCc1ccccc1	i	?	i	i	17	?
COc1ccc(/C=N/NC(=S)Nc2ccccc2)cc1	75	i	i	i	55	?
CCC(=O)Nc1nnc(/C=C/c2ccccc2)s1	49	i	i	i	44	i
Cc1cnc(CNc2ccnc(-c3ccccc3Cl)n2)cn1	nt	nt	i	nt	nt	nt
Cc1ccc(C(=O)NCC(=O)OCC(=O)c2ccc3c(c2)NC(=O)CO3)cc1	i	i	i	i	i	i
CC(=O)Nc1ccc(NC(=O)Cn2cnc(S(=O)(=O)N3CCOCC3)c2)cc1	i	i	nt	i	i	i
CCC12CN3CC(CC)(CN(C1)C3c1ccc(OC(C)C)cc1)C2=O (stereo unspecified)	i	4.7µM	i	i	i	?
N#Cc1ccsc1NC(=O)CCc1ccccc1	67.6	i	i	i	32.0	i
CC(=O)NCCOC(=O)c1nn(Cc2ccccc2)c(=O)c2ccccc12	i	i	i	i	i	i
COC(=O)C/C=C\[C@@H](C)[C@@H](/C=N\O[C@@H](C)c1cn([C@H]2COC[C@H]2O)nn1)OC	nt	nt	i[12.9 µM]	nt	nt	nt
Cc1ccc(S(=O)(=O)NCc2ccncc2)c(C)c1C	i	11.7µM	i	i	i	i
COc1ccc(-c2cn3c(C)c(C(=O)NC(C)(C)C)sc3n2)cc1	40.5	i	i	i	30.2	i
CC1(C)N=C(N)N=C(N)N1c1cccc(CSc2ccccc2)c1	nt	nt	nt	i	nt	nt
CC(C)C[C@@H](CC(=O)N[C@@H](CCC(=O)O)CC(=O)O)NC(=O)[C@@H]1CCCC[C@H]1NC(=O)C[C@@H](NC(=O)C[C@H](Cc1ccccc1)NC(=O)[C@@H]1CCCC[C@H]1N)C(C)C	nt	nt	i	nt	nt	nt
CC1C(=O)N2CCCc3cc(NC(=O)C(=O)NCCN4CCOCC4)cc1c32 (stereo unspecified)	nt	i	nt	nt	nt	i
CCc1c(C)sc(NC(=O)c2cc(C)on2)c1C#N	i	i	i	i	i	i
CCS(=O)(=O)N1Cc2ccccc2CC1C(=O)Nc1ccc(F)c(F)c1F (stereo unspecified)	i	i	i	i	24.5	i
CC(C)Oc1cccc(C(=O)C2CCCN(C(=O)c3ccc4c(c3)OCO4)C2)c1 (stereo unspecified)	i	i	i	i	i	i
COc1cc2c(cc1OC)C1C(=O)c3ccc4c(c3OC1CO2)C=CC(C)(C)O4 (stereo unspecified)	nt	nt	i	nt	nt	nt
COc1ccc(/C=N/NC(=O)c2ccccc2OCc2ccccc2)c(OC)c1	64	i	i	i	30	?

Screening results from PubChem BioAssay.
